In PubChem BioAssay AID2718 (Broad Institute, 2010):
Screen size: about 320,000 compounds; about 480 (0.15%) were called active. Roughly 1% stayed inconclusive and do not appear here. Cut-off read from the data, not from the text of the source: active = inhibition above about 26% (passing the limit was not always enough); inconclusive = no clear call, values can overlap the other calls. Shown is part of a subset that was picked to be rich in actives.

molecular target: Histone deacetylase 3 (Homo sapiens) (UniProt O15379); test: inhibition of human HDAC3 enzyme activity – biochemical, fluorescence, cell-free homogeneous, primary screen (AID 2718); conditions: recombinant HDAC3, fluorogenic peptide/trypsin coupled, at 8.3 µM, active compounds read high
Sequence (O15379 whole entry, looked up): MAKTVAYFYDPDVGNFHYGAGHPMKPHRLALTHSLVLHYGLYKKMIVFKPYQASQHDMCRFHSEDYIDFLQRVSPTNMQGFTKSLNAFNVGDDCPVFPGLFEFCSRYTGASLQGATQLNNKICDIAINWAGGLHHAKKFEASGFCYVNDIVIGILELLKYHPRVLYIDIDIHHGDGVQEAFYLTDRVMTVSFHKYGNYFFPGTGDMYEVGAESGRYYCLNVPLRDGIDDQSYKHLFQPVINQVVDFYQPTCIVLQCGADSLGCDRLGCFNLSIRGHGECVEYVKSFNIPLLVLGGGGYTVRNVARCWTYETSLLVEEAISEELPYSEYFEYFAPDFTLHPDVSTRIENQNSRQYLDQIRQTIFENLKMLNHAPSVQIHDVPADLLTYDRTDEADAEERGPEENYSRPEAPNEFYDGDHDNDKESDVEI

inhibition, inactive:
COc1ccc(-c2c(-c3cc(OC)cc(OC)c3)n(C)c3ccc(-c4ccn[nH]4)cc23)cc1 -1.8%
CN(C(=O)CSc1cccc[n+]1[O-])C1CCCCC1 -0.125%
COc1cc(NC(=O)c2[nH]cnc2C(N)=O)cc(C(=O)Nc2cccc(C(F)(F)F)c2)c1 -8.89%
COc1ccc2nc3n(c(=O)c2c1)-c1cc(C)ccc1C(=O)NC3Cc1ccc(O)cc1 (stereo unspecified) 4.49%
CCN1N=C(c2ccccc2)CCC1=O -1.92%
CCOc1ccc(NS(=O)(=O)c2cc(C)c(C)cc2C)cc1 2.58%
COC(=O)[C@]1(CC(C)C)N[C@H](c2ccc(SC3CCCCC3)cc2)[C@@H]2C(=O)N(C)C(=O)[C@@H]21 16%
C#CCOCCOCCOCCNc1nc(N2CCN(C(=O)CCCCCCCCCCNC(=O)Cn3cc(CCCCCN)nn3)CC2)nc(N2CCN(C(=O)CCCCCCCCCCNC(=O)[C@H](CO)n3cc(CCCSC)nn3)CC2)n1 22.2%
COc1cc(/C=C/C(=O)OCC(=O)c2ccccc2)cc(OC)c1OC -7.7%
N=c1c2c3c(sc2ncn1N)CCCCC3 -7.57%
CCOC(=O)Cn1c(-c2cccnc2Cl)nc2ccccc21 2.13%
CCOc1cc2c(cc1OCC)C(C(=O)O)C(c1ccc(OC)c(O)c1)N(C)C2=O (stereo unspecified) -1.3%
CS(=O)(=O)c1ccc(Cl)c(NC(=O)COC(=O)c2cccc(S(=O)(=O)N3CCCC3)c2)c1 5.04%
CN(C(=O)c1cccc(NC(=O)C2CCN(C(=O)OC(C)(C)C)CC2)c1)C1CCC1 -2.89%
CC(C)(C)OC(=O)C[C@@H]1C/C=C\C[C@@H](CC(=O)N[C@H](CO)Cc2ccccc2)C(=O)NC[C@@H](c2ccccc2)OC1=O -3.9%
O=C(Cc1ccccc1)Nc1c(Cl)ccc2nsnc12 2.55%
CC1(C)CC(=O)C=C(c2ccc(Cl)c(C(F)(F)F)c2)C1 3.15%
Fc1cnc(N2CCOCC2)nc1NCc1ccccc1 -0.33%
O=C(COC(=O)c1ccc(Br)o1)NC12CC3CC(CC(C3)C1)C2 -3.01%
Cc1cccc(C)c1Nc1nnc(SCC(=O)NCCCN2CCCC2=O)s1 0.701%
CC(=O)c1ccc(NC(=O)CSc2nc3ccccc3c(=O)n2CCCN2CCOCC2)cc1 12.2%
O=C(OCC(=O)N1CCCCCC1)c1ccc(Cl)nc1 0.75%
O=C(Nc1ccccc1)O/N=C1/CCCc2occc21 -0.26%
CCC(CO)Oc1cc(NC(=O)c2cccc(F)c2)c2ncn(C(C)C)c2c1 (stereo unspecified) -0.176%
COc1cc(OC)cc(-c2c(C#Cc3ccsc3)c3cc(-c4ccc(SC)cc4)ccc3n2C)c1 -8.45%
C=C(Br)CN1CCN(CC(=C)Br)CC1 -3.73%
CCCN(CC1CC1)C(=O)COC(=O)c1ccc(C)cc1O -5.26%
O=C(O)C1C2C=CC(O2)C1C(=O)NCCc1cccc(Cl)c1 (stereo unspecified) -6.57%
COC(=O)c1c(CCl)noc1C(=O)NC(C)C -2.79%
COc1cccc(NC(=O)C2C(c3ccccc3)C2(Cl)Cl)c1 (stereo unspecified) 10.8%
O=C(C1=C[C@H](C2CC2)C[C@H](OCc2ccc(CO)cc2)O1)N1CCN(Cc2ccccc2)CC1 -8.37%
O=C(COC(=O)c1ccco1)Nc1ccc(Cl)cn1 0.924%

inhibition, active:
COCCCNC(=S)N(CCN(C)C)Cc1cc2cc3c(cc2[nH]c1=O)OCCO3 54.7%
Cc1ccc(-c2nn(-c3ccccc3)cc2/C=C2\SC(=S)N(CCCCCC(=O)O)C2=O)o1 31.7%
O=C(C1=C[C@H](c2ccc(C(F)(F)F)cc2)C[C@H](OCc2ccc(CO)cc2)O1)N1CCN(Cc2ccccc2)CC1 33.5%
C#CCOCCOCCOCCNc1nc(N2CCN(C(=O)CCCCCCCCCCNC(=O)[C@H]([C@@H](C)CC)n3cc(CCCCN=C(N)N)nn3)CC2)nc(N2CCN(C(=O)CCCCCCCCCCNC(=O)[C@H](CO)n3cc(CCCSC)nn3)CC2)n1 65%
